Compound activity deposited in PubChem by several laboratories.
Anthrax LF prot – Bacillus anthracis LF protease inhibitors, primary screen, biochemical, multiplex microsphere, MLPCN library. inhibition, % at 10 µM. Lethal factor (Bacillus anthracis), P15917. AID 588501, 2011. multiplex microsphere protease cleavage assay. actives 0.12% (n = 360,000)
Target sequence (P15917 whole entry, looked up): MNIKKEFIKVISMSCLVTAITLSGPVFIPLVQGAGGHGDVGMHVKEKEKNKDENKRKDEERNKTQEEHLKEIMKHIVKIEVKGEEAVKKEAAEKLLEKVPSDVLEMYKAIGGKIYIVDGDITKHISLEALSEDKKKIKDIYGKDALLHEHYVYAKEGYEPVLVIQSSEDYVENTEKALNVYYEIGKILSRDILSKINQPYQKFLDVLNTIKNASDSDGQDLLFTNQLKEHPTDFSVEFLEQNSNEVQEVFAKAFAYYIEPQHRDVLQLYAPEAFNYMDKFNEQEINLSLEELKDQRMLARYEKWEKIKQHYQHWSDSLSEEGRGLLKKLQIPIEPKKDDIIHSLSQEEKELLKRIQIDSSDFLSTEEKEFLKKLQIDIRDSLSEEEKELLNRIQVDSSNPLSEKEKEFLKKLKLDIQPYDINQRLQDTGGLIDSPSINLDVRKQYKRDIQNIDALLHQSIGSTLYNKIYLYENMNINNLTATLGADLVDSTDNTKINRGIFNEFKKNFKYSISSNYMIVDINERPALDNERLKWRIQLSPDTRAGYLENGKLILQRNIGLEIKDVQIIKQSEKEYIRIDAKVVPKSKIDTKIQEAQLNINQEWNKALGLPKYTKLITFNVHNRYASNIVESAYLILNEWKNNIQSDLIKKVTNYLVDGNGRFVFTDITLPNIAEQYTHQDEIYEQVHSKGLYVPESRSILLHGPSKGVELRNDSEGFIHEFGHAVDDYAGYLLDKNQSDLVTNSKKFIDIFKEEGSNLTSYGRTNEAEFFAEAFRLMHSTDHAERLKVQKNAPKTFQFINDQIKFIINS
Mtb FBA inh – Mtb FBA enzyme inhibitors, primary screen, biochemical, fluorescence, strain H37Rv | Fructose-bisphosphate aldolase (Mycobacterium tuberculosis (strain ATCC 25618 / H37Rv)), … | purified M. tuberculosis FBA, fluorescence read-out | inhibition, % at 1 µM | actives 2.3% (n = 360,000) | AID 588726, 2011; in the data active = inhibition above about 27%
GDH-TPI inh – GDH-TPI coupling enzyme inhibitors, primary screen, artefact control for M. tuberculosis FBA inhibitor project, biochemical, absorbance, full deck | GDH-TPI coupled enzyme counterscreen, NADH absorbance | actives 1.2% (n = 360,000) | inhibition, % at 4.8 µM | AID 588335, 2011; in the data active = inhibition above about 30%
Autofluor counter – flagged as autofluorescent in microsphere protease counterscreen; fluorescence intensity (concentration not given with the values); compound autofluorescence counterscreen, microsphere flow cytometry; hits give high values; actives 3.1% (n = 360,000); in the data active = fluorescence intensity above about 16000; inconclusive = no clear call, values can overlap the other calls
BoNT F protease – BoNT/F light chain protease inhibitors, primary screen, biochemical, flow cytometry, MLPCN library. Botulinum neurotoxin type F light chain protease (Clostridium botulinum). Multiplex microsphere protease cleavage assay. inhibition, % at 10 µM. actives 0.22% (n = 360,000); in the data active = inhibition above about 35%, passing the limit was not always enough; inconclusive = no clear call, values can overlap the other calls
BoNT A protease – BoNT/A light chain protease inhibitors, primary screen, biochemical, flow cytometry, MLPCN library | AID 588499, 2011 | Botulinum neurotoxin type A light chain protease (Clostridium botulinum A str. ATCC 3502) | actives 0.17% (n = 360,000) | multiplex microsphere protease substrate cleavage | inhibition, % at 10 µM
Each line names hits and unclear results; the compound was inactive in the other large screens. An excerpt weighted towards active compounds, which were near 6.6% of everything screened. Rule as the data show it, unless noted: active = inhibition above about 30%; inconclusive = no clear call, values can overlap the other calls; inactive = below that.

COC(=O)c1[nH]c2cccc(OC)c2c1NC(=O)CN1CCOCC1	none
COc1ccc(-c2cc3c(o2)CCCC3OCCN2CCOCC2)cc1 (stereo not drawn)	none (no result: Mtb FBA inh, GDH-TPI inh)
O=c1c2ccccc2nc(-c2ccccc2)n1-c1cccnc1	Autofluor counter 22832, BoNT A protease inconclusive
Cc1ccc(OCC(=O)Nc2ccccc2F)cc1C	none
Cc1ccc(-n2c(C3CC3c3ccc(Cl)cc3)n[nH]c2=S)cc1 (stereo not drawn)	Autofluor counter 23745
Cc1ccc(-n2cccc2/C=C2/C(=N)N3C(=NC2=O)SN=C3S(C)(=O)=O)cc1Cl	none
COc1ccc(-c2cc(=O)c3cc(OC)ccc3[nH]2)cc1	Mtb FBA inh 76
COc1cccc(/C=N/NC(=O)c2cc(C34CC5CC(CC(C5)C3)C4)[nH]n2)c1	none
CCC(=O)N(C)/C=C1\Sc2ccccc2C1=O	none
Cc1ccc(S(=O)(=O)N(CC(=O)N2CCN(c3ccc(F)cc3)CC2)C2CCCCC2)cc1	Autofluor counter 23859
N#Cc1c(-c2cccnc2)cc(-c2ccccc2)nc1N	Mtb FBA inh active
Cc1cccc(C(=O)OCC(=O)c2csc(N3CCCCC3)n2)c1[N+](=O)[O-]	GDH-TPI inh 36
COc1c(O)ccc(/C=N\NC(=O)c2ccc3c(c2)OCO3)c1[N+](=O)[O-]	GDH-TPI inh 33
O=C(CCN1CCN(c2ccccc2)CC1)N/N=C/c1ccc([N+](=O)[O-])o1	GDH-TPI inh 38
COc1ccc(C(=O)Nc2nnc(SCC(=O)NCc3ccco3)s2)c(OC)c1	none
CCOCCCNC(=O)C(NC(=O)Cc1cccs1)c1ccc(OC)cc1 (stereo not drawn)	none
O=C(Nc1cc(S(=O)(=O)N2CCCCC2)ccc1Cl)c1ccc(F)cc1	none
COc1ccccc1N1CCN(C(=O)CSc2nc(-c3ccco3)cc(C(F)(F)F)n2)CC1	GDH-TPI inh 32
Cc1ccc(C(=O)O)cc1S(=O)(=O)Nc1ccccc1C(=O)NC1CC1	none
CC(=O)c1ccc(N2CCN(C(=O)C(=O)c3c(C)[nH]c4ccccc34)CC2)cc1	GDH-TPI inh 34.0
O=c1cc(-c2ccc(O)cc2)oc2c(O)c(O)c(O)c(O)c12	GDH-TPI inh 37
CCCOc1ccc(N2C(=O)CC(S/C(N)=N/N=C(\C)c3cccs3)C2=O)cc1 (stereo not drawn)	none
COCCNC(=O)C1(C)CCN(Cc2ccc3ccccc3c2Br)C1 (stereo not drawn)	none
Cc1ccc2c(c1)-c1nc3ccccc3cc1C2=NC1CCCCC1	none
O=C(NC1CC1)c1cccc(Nc2ccc(-c3ccc4c(c3)OCCO4)nn2)c1	Autofluor counter 21941
Cc1cc(N2CCOCC2)nc2ccc(NC(=S)NCCC(C)C)cc12	Mtb FBA inh 28
COc1ccc(P2(=O)Nc3ccccc3N2)cc1	none
COc1ccc(C=NNC(=O)c2ccccc2NS(=O)(=O)c2cccs2)cc1O	Autofluor counter inconclusive
Cc1nc(NCCc2ccc(S(N)(=O)=O)cc2)c2c(C)c(C)sc2n1	none
Cc1cccc2cc(/C=C3\N=C(c4ccccc4)OC3=O)c(N3CCOCC3)nc12	Anthrax LF prot 65, BoNT F protease 41, BoNT A protease 124
COc1ccc(S(=O)(=O)N2CCN(CC(=O)Nc3cc(OC)cc(OC)c3)CC2)cc1	none
CCOC(=O)c1n[nH]n(-c2cc(Cl)cc(Cl)c2)c1=O	none
COc1cc2ccc(C(C)=NNC(N)=S)cc2cc1OC	GDH-TPI inh 42
Cn1nc(-c2ccccc2)c(C(O)c2ccc(Cl)cc2)c1Cl (stereo not drawn)	Autofluor counter 24423
Cn1cc(/C=N/NC(=O)c2cc3cc(Br)ccc3o2)c2ccccc21	BoNT F protease inconclusive
CCC(C)Sc1cc(-c2nc3cc(C)ccn3c2NC2CCCCC2)ccc1OC (stereo not drawn)	Autofluor counter 23753
N#Cc1c(-c2ccccc2)nc(SCC(=O)N2c3ccccc3Sc3ccccc32)[nH]c1=O	none
Nc1[nH]c(C(=O)c2ccccc2)c(-c2cccc3ccccc23)c1C(=O)NCc1ccccc1	none (no result: Mtb FBA inh, GDH-TPI inh)
CC(=O)C1=C(O)C(=O)N(c2ccc(S(=O)(=O)Nc3nccs3)cc2)C1c1ccc([N+](=O)[O-])cc1 (stereo not drawn)	none
O=C(Cc1cccs1)N=Nc1c(O)[nH]c2ccccc12	none
COc1ccc(/C=C(/NC(=O)c2ccccc2)C(=O)N/N=C/c2ccc3c(c2)OCO3)cc1OC	GDH-TPI inh 65
COc1cc(/C=N/Nc2ncc(C(F)(F)F)cc2Cl)cc(OC)c1OC	GDH-TPI inh 32
Cc1nnc(NC(=O)c2oc3c(ccc4ccccc43)c2C)s1	GDH-TPI inh 32.2
CCOc1cc(/C=N/NC(=O)c2ccc(N(C)S(=O)(=O)c3ccccc3)cc2)ccc1OC	GDH-TPI inh 42
COCC(=O)NC1CCN(C(=O)Nc2ccc(Br)cc2)CC1	Autofluor counter 16587
CC12CCC(=O)N1C(C(=O)N1CCN(S(=O)(=O)c3ccc(Br)cc3Cl)CC1)CS2 (stereo not drawn)	none
CC1(CCC#N)N=C(SCCC#N)N(c2ccccc2)C1=O (stereo not drawn)	Autofluor counter 23294, BoNT A protease inconclusive
Cc1cc(C(=O)NNC(=O)c2ccc(Cl)c(S(N)(=O)=O)c2)c(C)o1	none
COc1ccc2cc(C(=O)C3CCCN(C(=O)c4ccnn4C)C3)ccc2c1 (stereo not drawn)	Mtb FBA inh 155
CCC1CCCCN1CCCNC(=O)c1ccc2c(=O)n(CCOC)c(=O)[nH]c2c1 (stereo not drawn)	none
O=C(Nc1ccc(-c2nc3ccccc3[nH]2)cc1)c1ccco1	GDH-TPI inh 42
CCn1cc(/C=C(/C#N)S(=O)(=O)c2ccccc2)cn1	Autofluor counter 23211
O=c1cc(CO)oc(CN2CCN(c3ccccc3)CC2)c1O	none
Cc1ccc(NC(=O)Cc2nnc(SCC(=O)c3ccc(Br)cc3)n2C)cc1	Autofluor counter 21836
Cc1ccc(C2(C(F)(F)F)NC(=O)N3CCCN=C3S2)cc1 (stereo not drawn)	none
COc1ccc(CCN=c2c([N+](=O)[O-])nn(-c3cccc(C)c3)n2O)cc1OC	BoNT F protease 40
CCOC(=O)C1CCN(C(=O)c2ccccc2NC(C)=O)CC1	none
N#C/C(C(=O)N1CCCCC1)=C1\Nc2ccccc2S1	GDH-TPI inh 54
O=C(Nc1ncc(Cc2cccc(C(F)(F)F)c2)s1)c1ccc(-c2cccc([N+](=O)[O-])c2)o1	GDH-TPI inh 54
COc1ccc(/C=C(/NC(=O)c2ccccc2)C(=O)N/N=C/c2cccs2)cc1OC	GDH-TPI inh 69
CN(C)CCCNC(=O)/C(=C\c1ccc(-c2cccc([N+](=O)[O-])c2)o1)NC(=O)c1ccccc1	GDH-TPI inh 35.3
